In PubChem BioAssay (NCI):
This is part of a sample that, as a whole, favours compounds with a hit. Of some 83,000 tested, about 20% had one in any assay.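 The test compound was applied at a single concentration to cells in 96-well plates for 48 hours, and percent growth was recorded.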 The source made the active and inactive calls. How the source made its calls: active means growth percent below 10; inactive means the rest.

System: MDA-MB-468 breast
Test: NCI-60 one-dose screen, 48 h (100 = growth as untreated, 0 = no growth, -100 = all killed)
Conditions: 10 µM unless noted

| Compound | growth |
| --- | --- |
| COc1ccc(/C(=C/c2cc(OC)c(OC)c(OC)c2)[N+](=O)[O-])cc1 | -75.2% (active) |
| C=C1C(=O)O[C@H]2[C@H]1CC/C(COC(=O)N[C@@H](Cc1c[nH]c3ccccc13)C(=O)OC)=C\CC[C@@]1(C)O[C@@H]21 | -16.4% (active) |
| CCCNC(=O)Oc1ccc(/C(=C(/C)Cc2ccc(OC)cc2)c2ccc(OCCN3CCCCC3)cc2)cc1 | 79.6% (inactive) |
| c1coc([C@@H]2C[C@@H]3Cc4ccc5ccccc5c4N2O3)c1 | 89.7% (inactive) |
| C=C(C)[C@@H]1CC[C@]2(CN)CC[C@]3(C)[C@H](CC[C@@H]4[C@@]5(C)CCC(=O)NC(C)(C)[C@@H]5CC[C@]43C)[C@@H]12 | 35.5% (inactive) |
| O=C1C(=O)N(CCCCn2cc(CO)nn2)c2ccccc21 | 98.6% (inactive) |
| CCOC(=O)c1nn(C2CCCCO2)c2ccc(NC(=O)CN3CCOCC3)cc12 (configuration not stated) | 107% (inactive) |
| COc1cc(OC)c(/C=C/S(=O)(=O)Cc2ccc(OC)c(NCC(=O)NO)c2)c(OC)c1 | 39.5% (inactive) |
| CC1=NC2=CC=CC3=NC(C(Cl)(Cl)Cl)=NC(=N1)N23 | 90.2% (inactive) |
| CC(C)(C)OC(=O)CN1CCc2c(sc3ncnc(N/N=C/c4cccc5ccccc45)c23)C1 | 34.3% (inactive) |
| O=C(CC1(O)C(=O)Nc2ccc(Br)cc21)c1ccc(Cl)cc1 (configuration not stated) | 100% (inactive) |
| C=C1C(=O)O[C@H]2[C@H]1CC/C(COC(=O)C(=O)c1c[nH]c3ccc(OC)cc13)=C\CC[C@@]1(C)O[C@@H]21 | -67.5% (active) |
